The results in this text go back to PubChem BioAssay AID1851 (National Center for Advancing Translational Sciences (NCATS), 2009).

Values joined by “and” are separate entries in the source; they are usually repeats but may differ in a detail not shown here. Equal entries are not always repeated. In all, about 16,000 compounds went through this assay and about 4,000 (25%) were called active. Not shown: some 26% with an inconclusive outcome. The call rests on the fitted dose curve; in most records, active means well fitted curve in the direction sought with a large enough effect; inconclusive means small, poorly fitted or top-dose-only effect, or effect the other way; inactive means no such curve, though single readings can be large or run the other way. A selection follows. A structure can be active in one record and inactive in another.
On the % scale 0 is the no-effect control and ±100 the full control effect.

The target in the assay is Cytochrome P450 2C9 (Homo sapiens) (UniProt P11712). The assay can be described thus: Cytochrome panel assay with activity outcomes. The settings on record: recombinant CYP, pro-luciferin dealkylation, luminescence, p450-cyp2c9; series mostly up to 57.1 µM; activity, negative = inhibition: at the top concentration.
Cytochrome P450 2C9 (Homo sapiens), sequence (P11712 whole entry, looked up): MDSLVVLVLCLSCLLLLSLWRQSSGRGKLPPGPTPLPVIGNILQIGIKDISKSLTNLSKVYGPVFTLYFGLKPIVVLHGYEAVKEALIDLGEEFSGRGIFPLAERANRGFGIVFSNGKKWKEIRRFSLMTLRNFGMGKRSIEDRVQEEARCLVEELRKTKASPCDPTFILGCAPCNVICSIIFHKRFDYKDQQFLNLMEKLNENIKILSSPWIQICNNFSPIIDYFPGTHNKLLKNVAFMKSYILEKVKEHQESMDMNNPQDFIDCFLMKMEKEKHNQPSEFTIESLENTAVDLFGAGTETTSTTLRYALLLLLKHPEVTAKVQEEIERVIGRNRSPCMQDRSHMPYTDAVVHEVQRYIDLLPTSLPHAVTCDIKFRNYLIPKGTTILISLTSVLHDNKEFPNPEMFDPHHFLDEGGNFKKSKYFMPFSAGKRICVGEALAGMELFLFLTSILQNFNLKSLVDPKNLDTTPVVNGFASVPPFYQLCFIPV
`O=C(O)c1cc(C(=O)O)nc(C(=O)O)c1`: the activity, negative = inhibition is 13.5% [at 11.4 µM] (inactive).

Turning to `COc1cc(C2C(C(=O)OCCC#N)=C(C)NC3=C2S(=O)(=O)c2ccccc23)cc(OC)c1OC` (stereo not drawn), the AC50 – broadly, the concentration at which the activity in the assay is half-maximal – is 7.08 µM (active).

As to `Cn1cccc1C(=O)N1CCC2(CC1)CN(Cc1cc(C(F)(F)F)cc(C(F)(F)F)c1)C2`, the AC50 was 15.8 µM (active).

For the molecule `CC(C)(C)C(=O)[C@H]([C@@H](c1ccccc1)N1CCOCC1)N1CCOCC1`, the “activity, negative = inhibition” value is 3.46% [at 11.4 µM] (inactive).

In the case of `O=C1C2CCCN2c2ccc(S(=O)(=O)N3CCOCC3)cc2N1Cc1cccc(C(F)(F)F)c1` (stereo not drawn), the AC50 is 5.01 µM (active).

With `CC(C)CC(=O)N1CCC(O)(CS(=O)(=O)Cc2ccc(Cl)cc2)CC1`, the “activity, negative = inhibition” value was -24.6% (inactive).

Consider `CC(=O)CCCCn1c(=O)c2c(ncn2C)n(C)c1=O`, for which the activity, negative = inhibition was -1.76% [at 25.6 µM] (inactive).

For `CO/N=C\[C@@H](C)[C@H](OCc1ccccc1)C(C)C`, the activity, negative = inhibition is -6.92% [at 11.4 µM] (inactive).

`Cc1ccccc1OC1C(=O)N(Cc2ccc3c(c2)OCO3)C1c1sccc1C` (stereo not drawn): the AC50 is 7.94 µM (active).

As to `CC(=O)Nc1c(C)nn(-c2ccc(C)c(C)c2)c1C`, the “activity, negative = inhibition” value is -8.65% (inactive).

As to `O=C(CCc1nc(-c2ccccc2)c(-c2ccccc2)o1)OCc1ccc(Cl)cc1`, the AC50 is 22.4 µM (active).

Consider `O=C(O)C[C@H]1OCC=C2C[N@@+]3([O-])CC[C@]45c6ccccc6N[C@@H]4[C@@H]1[C@H]2C[C@H]53`, for which the “activity, negative = inhibition” value is 5.86% [at 11.4 µM] (inactive).

For `Cc1ccc(C2C3=C(CCCC3=O)Nc3nc(SCC(=O)NCc4ccco4)[nH]c(=O)c32)cc1` (stereo not drawn), the concentration at half-maximal activity (AC50) was 5.01 µM (active).

For the molecule `Cc1cc2ccccc2c[n+]1CC(O)C[n+]1cc2ccccc2cc1C`, the activity, negative = inhibition was 8.36% [at 11.4 µM] (inactive).

Take `O=c1[nH]c2cc(Br)cnc2nc1/C=C(\O)c1ccc(F)cc1`: the AC50 entry was “inactive”.

As for `COc1cc(/C=C(\C#N)C(=O)c2ccc(O)c(O)c2)cc(I)c1O`, the AC50 is 0.501 µM (active).

In the case of `CCOC(=O)N/N=C1/C[C@@H](O)[C@@H](O)[C@@H]2[C@@H]3C(=O)N(C(C)(C)C)C(=O)[C@H]3CC[C@@H]12`, the “activity, negative = inhibition” value is 6.14% [at 11.4 µM] (inactive).

As for `C#CCSc1nncn1C(=O)/C=C/c1ccccc1`, the half-maximal activity concentration (AC50) is 3.98 µM (active).

`COc1ccc(NC(=O)N2CC[C@@]3(CCCN(C(=O)c4cc(C(F)(F)F)cc(C(F)(F)F)c4)C3)C2)cc1`: the “activity, negative = inhibition” value is -2.5% (inactive).

`CC(CC(=O)O)(CC(=O)O)c1ccccc1`: the activity, negative = inhibition was 13.9% [at 11.4 µM] (inactive).

On to `CCOC(=O)c1ccc(N/C=C/C(=O)c2ccc(OC)cc2)cc1`, for which the “activity, negative = inhibition” value was 13.1% (inactive).

As for `O=C(O)c1ccc(Nc2ccnc3cc(Cl)ccc23)cc1O`, the activity, negative = inhibition was -1.26% [at 11.4 µM] (inactive).

Turning to `O=C(NCCCN1CCCCCC1)[C@@H](c1ccccc1)C1CCCCC1`, the “activity, negative = inhibition” value was 6.43% (inactive).

Regarding `CN(C)c1ncc2nc(-c3ccccc3)c(=O)n(CCc3ccccc3)c2n1`, the half-maximal activity concentration (AC50) is 0.631 µM (active).

For the molecule `CC1=C/C(=C(/c2ccc(O)c(C)c2)c2ccccc2C(=O)O)C=CC1=O`, the half-maximal activity concentration (AC50) is 0.01 µM (active).

Turning to `COC(=O)C/C=C\[C@@H](C)[C@@H](/C=N\O[C@@H](C)c1cn([C@H](CO)Cc2ccccc2)nn1)NS(=O)(=O)c1ccc(C)cc1`, the activity, negative = inhibition was -29.2% [at 11.4 µM] (inactive).

As to `Cc1ccc(NC(=O)CN2CCC(NC(=O)Cc3ccccc3)CC2)cc1C`, the AC50 is 15.8 µM (active).

`Cc1ccc(NC(=S)N2CCN(CCN3C(=O)c4cccc5cccc(c45)C3=O)CC2)cc1`: the concentration at half-maximal activity (AC50) was 6.31 µM (active).

For `COCCn1c(=O)c(-c2ccccc2)nc2cnc(Oc3cccc(Cl)c3)nc21`, the AC50 was 0.501 µM (active).

Turning to `COC(=O)c1sccc1NC(=O)CSc1cc(Cl)ccc1Cl`, the AC50 was 7.08 µM (active).

As for `CNc1csc(C)c(C)c1=O`, the “activity, negative = inhibition” value was 6.4% (inactive).

As to `Cc1cc(C)cc(C(=O)N(C)[C@H](Cc2ccc(-c3ccccc3)cc2)C(=O)N[C@@H](Cc2c[nH]c3ccccc23)C(=O)O)c1`, the “activity, negative = inhibition” value was -24.1% (inactive).

For the molecule `NC(N)=N/N=C\c1ccc(C2CCNCC2)cc1`, the activity, negative = inhibition was 2.7% [at 11.4 µM] (inactive).

`CN1CCN(c2ncc3nc(-c4cn(C)c5ccccc45)c(=O)n(CCc4ccccc4)c3n2)CC1`: the “activity, negative = inhibition” value is 25.4% (inactive).

Regarding `NC(=O)CC(c1ccccc1)c1ccco1` (stereo not drawn), the “activity, negative = inhibition” value was -10% (inactive).

Turning to `S=C(NCc1ccccn1)Nc1cccc(Cl)c1`, the “activity, negative = inhibition” value was 4.91% (inactive).

For the molecule `O=C(CNC(=O)c1ccco1)OC(C(=O)c1ccccc1)c1ccccc1` (stereo not drawn), the AC50 is 25.1 µM (active).

Take `CC(=O)NNC(=O)CCC(=O)Nc1ccccc1`: the “activity, negative = inhibition” value is -2.97% (inactive).

`CC(=O)N[C@@H](c1ccccc1)[C@]1(C)C[C@H]1[C@@H](C)C(=O)Nc1ccc2ccccc2c1`: the AC50 is 6.31 µM (active).

Regarding `ClC(Cl)(Cl)C(N1CCN(c2ccccc2)CC1)N1CCN(c2ccccc2)CC1`, the activity, negative = inhibition is 18.4% [at 11.4 µM] (inactive).

Consider `Clc1ccc2c(NC3CCC(N4CCCCC4)CC3)ccnc2c1` (stereo not drawn), for which the activity, negative = inhibition is 10.6% [at 11.4 µM] (inactive).

In the case of `Cc1ccc(OCC(O)Cn2c3ccccc3c3ccccc32)cc1` (stereo not drawn), the AC50 was 4.47 µM (active).

With `CNc1cc(-c2ccccc2C(F)(F)F)ncn1`, the activity, negative = inhibition was 22.5% [at 2.29 µM] (inactive).

With `Cc1cc(OC(=O)c2ccccc2Cl)cc(=O)n1C`, the AC50 was 10 µM (active).

Regarding `N[C@H](CCCC(=O)O)C(=O)O`, the “activity, negative = inhibition” value was -23.2% (inactive).

For the molecule `CC1=C(CC(=O)O)c2cc(F)ccc2/C1=C\c1ccc(S(C)=O)cc1` (stereo not drawn), the half-maximal activity concentration (AC50) result was “inactive and 12.6 µM (active)”.

With `CCCOc1ccc(C(=O)NNC(=S)NC(=O)CC)cc1`, the “activity, negative = inhibition” value is -24.3% (inactive).

On to `COc1cc(NC(=O)c2ccc(COCC(F)(F)F)cc2)cc(OC)c1OC`, for which the “activity, negative = inhibition” value is 22.1% (inactive).
